Experimental data published in PubChem BioAssay (NCATS).
Results filed as inconclusive are left out. Active and inactive are the calls of the source. Calls follow the shape of the dose curve; as a rule, active = well fitted cell-killing curve with a large enough effect; inconclusive = small, poorly fitted or top-dose-only effect, or effect the other way; inactive = flat fitted curve, though single readings scatter.

Columns and labels:
Experiment in all cases: Primary qHTS to identify gynecologic anti-cancer compounds using libraries of approved drugs and bioactive compounds (AID 1345084); also: nearly all actives have a fitted effect of over 55% in size
CAOV3 = settings: Gynecologic cancer cell panel viability, ATPlite luminescence, 48 h; series mostly up to 57.5 µM
How it was run: (§1)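 Cells, 1,000 per well, were allowed to settle for 16 h at 37 C before compound addition. Five concentrations were tested for 48 h, and viability was read by ATPlite luminescence after 15 min at room temperature.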

CASKI = settings: Gynecologic cancer cell panel viability, ATPlite luminescence, 48 h; series mostly up to 57.5 µM
How it was run: as §1

Es-2 = settings: Gynecologic cancer cell panel viability, ATPlite luminescence, 48 h; series mostly up to 57.5 µM
How it was run: as §1

HeLa = settings: Gynecologic cancer cell panel viability, ATPlite luminescence, 48 h; series mostly up to 57.5 µM
How it was run: as §1

Hek293T = settings: Gynecologic cancer cell panel viability, ATPlite luminescence, 48 h, control line for the selectivity index; series mostly up to 57.5 µM
How it was run: as §1

JEG-3 = settings: Gynecologic cancer cell panel viability, ATPlite luminescence, 48 h; series mostly up to 57.5 µM
How it was run: as §1

OV90 = settings: Gynecologic cancer cell panel viability, ATPlite luminescence, 48 h; series mostly up to 57.5 µM
How it was run: as §1

PA-1 = settings: Gynecologic cancer cell panel viability, ATPlite luminescence, 48 h; series mostly up to 57.5 µM
How it was run: as §1

SKOV3 = settings: Gynecologic cancer cell panel viability, ATPlite luminescence, 48 h; series mostly up to 57.5 µM
How it was run: as §1

Tov-21-G = settings: Gynecologic cancer cell panel viability, ATPlite luminescence, 48 h; series mostly up to 57.5 µM
How it was run: as §1

Tov112D = settings: Gynecologic cancer cell panel viability, ATPlite luminescence, 48 h; series mostly up to 57.5 µM
How it was run: as §1

Measured: Potency

CC1=C2C(=O)O[C@@H](c3ccoc3)[C@]2(C)CCC1
inactive: CAOV3 | CASKI | Es-2 | HeLa | Hek293T | JEG-3 | OV90 | PA-1 | SKOV3 | Tov-21-G | Tov112D

O=C(O)CCc1cc2ccoc2cc1O[C@@H]1O[C@H](CO[C@@H]2OC[C@](O)(CO)[C@H]2O)[C@@H](O)[C@H](O)[C@H]1O
inactive: CAOV3 | CASKI | Es-2 | HeLa | Hek293T | JEG-3 | OV90 | PA-1 | SKOV3 | Tov-21-G | Tov112D

C=C(C)C(=O)O[C@H]1C[C@@](C)(OC(C)=O)[C@@]2(O)CC[C@@](C)(O)[C@H](OC(C)=O)[C@@]23OC(=O)C(COC)=C13
inactive: CAOV3 | CASKI | Es-2 | HeLa | Hek293T | JEG-3 | OV90 | PA-1 | SKOV3 | Tov-21-G | Tov112D
